B2AR ag = beta2AR agonists driving receptor internalization, primary screen, cell-based, FAP fluorogen, flow cytometry; Beta-2 adrenergic receptor (Homo sapiens), P07550; Am2.2-beta2AR cells; response, % (concentration not given with the values); 340,000 compounds, 0.43% hits;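 active = response above a set limit, near 3 SD of response in nonfluorescent compounds, cut at about 42% in these data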
Target sequence (P07550 whole entry, looked up): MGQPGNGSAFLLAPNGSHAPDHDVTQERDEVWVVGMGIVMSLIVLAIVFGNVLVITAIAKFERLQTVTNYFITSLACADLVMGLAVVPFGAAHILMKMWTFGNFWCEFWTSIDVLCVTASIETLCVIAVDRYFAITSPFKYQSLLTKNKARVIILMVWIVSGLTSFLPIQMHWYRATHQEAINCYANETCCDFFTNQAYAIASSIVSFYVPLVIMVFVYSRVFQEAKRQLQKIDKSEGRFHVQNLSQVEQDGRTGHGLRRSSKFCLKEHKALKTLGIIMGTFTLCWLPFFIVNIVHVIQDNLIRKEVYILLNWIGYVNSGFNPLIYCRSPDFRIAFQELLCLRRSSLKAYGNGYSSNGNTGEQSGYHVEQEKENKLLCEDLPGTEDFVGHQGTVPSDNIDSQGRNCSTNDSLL
PfHsp90 yeast 2 = growth inhibition of PfHsp90-expressing yeast, primary screen, antimalarial PfHsp90 inhibitor project, S. cerevisiae, BacTiter-Glo luminescence, single point, set 2. BacTiter-Glo ATP, 48 h; yeast lacking PDR1 and PDR3 efflux regulators. inhibition, % at 9.4 µM. 310,000 compounds, 0.32% hits. AID 504621, 2011;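 active = every replicate shows inhibition above about 80%, whatever the replicate mean, limit read from the data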;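 note: 0% = DMSO neutral controls and 100% = 20 µM radicicol positive controls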
tim10-1 inh = growth inhibitors of tim10-1 mutant yeast, primary screen, luminescence, uHTS | S. cerevisiae tim10-1 ts strain growth, BacTiter-Glo, 24 h | inhibition, % at 20 µM | 330,000 compounds, 2.2% hits;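 active = inhibition of at least 40%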;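 note: mutant grown at 25 °C; 0% = DMSO wells with yeast and 100% = wells holding no yeast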
tim23-1 inh = growth inhibitors of tim23-1 mutant yeast, primary screen, luminescence, uHTS | 330,000 compounds, 1.3% hits | AID 463212, 2010 | S. cerevisiae tim23-1 growth, BacTiter-Glo luminescence, 24 h | inhibition, % at 20 µM;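 active = growth inhibition of the mutant yeast at or above 50%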;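 note: temperature-sensitive mutant grown at 25 °C; plate controls were DMSO-treated mutant yeast for no effect and medium wells lacking yeast for full effect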
TIM10 inh = growth inhibitors of isogenic TIM10 control yeast, primary screen, counter-screen for tim10-1 yeast inhibitor project, luminescence, uHTS; S. cerevisiae TIM10 strain growth, BacTiter-Glo luminescence, 24 h; inhibition, % at 10 µM; 330,000 compounds, 1.4% hits;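 active = inhibition of 40% or more at the single tested concentration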;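 note: wild-type TIM10 isogenic control strain grown at permissive 25 °C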
tim10-1 confirm = growth inhibitors of tim10-1 mutant yeast, confirmation, single concentration, luminescence, S. cerevisiae. S. cerevisiae tim10-1 ts strain growth, BacTiter-Glo, 24 h. 7,400 compounds, 56% hits. AID 463213, 2010. shares compounds with tim10-1 inh. inhibition, % at 20 µM;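 active = inhibition of yeast growth at or above a set limit in either of two repeat tests at 20 µM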;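 note: tim10-1 mutant grown at permissive 25 °C to find synthetic lethal compounds; 0% = DMSO yeast wells and 100% = medium wells without yeast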
An asterisk follows results filed as active; . = no result given. Only some compounds are listed: those with a hit (about 3.8% of all), similar ones and a draw of the others.

SMILES	B2AR ag	PfHsp90 yeast 2	tim10-1 inh	tim23-1 inh	TIM10 inh	others
c1ccc(Cn2nnc3c(N4CCC5(CC4)OCCO5)ncnc32)cc1	7	12	42*	36	27	tim10-1 confirm=28
Cc1c(C(=O)N(Cc2ccccc2)Cc2cccs2)cnn1-c1ccc(Cl)cc1	-7	105*	18	7	-2
Clc1ccccc1-c1nn2c(-c3ccncc3)nnc2s1	-2	.	43*	35	31	tim10-1 confirm=43*
CCc1cccc(CC)c1NC(=O)COC(=O)c1ccccc1-c1nc2ccccc2s1	14	0	44*	26	10	tim10-1 confirm=19
c1ccc(-n2nnnc2SCc2cccc3nsnc23)cc1	-2	-8	40*	36	23	tim10-1 confirm=33*
Nc1nc(N)nc(-c2cc(O)ccc2O)n1	2	-2	8	9	-1
O=S(=O)(c1ccc2c(c1)CCCN2)N1CCCC2CCCCC21 (stereo not given)	12	-11	47*	45	18	tim10-1 confirm=26
COC(=O)c1cc(NC(=O)c2ccccc2)c(=O)oc1C	-19	23	12	17	19
C=CCOc1ccc(C=CC(=O)c2c(O)c(OC)c(OC)c(OC)c2OC)cc1	5	43	.	.	.
CC(NC(=S)Nc1ccc(S(=O)(=O)N2CCOCC2)cc1)C1CC2CCC1C2 (stereo not given)	-5	7	49*	42	24	tim10-1 confirm=43*
Cc1cc(Cl)ccc1OCCCC(=O)N1CCOCC1	-2	.	42*	19	8	tim10-1 confirm=29
Cc1cc(O)c(C(C[N+](=O)[O-])c2ccc(Cl)cc2)c(=O)o1 (stereo not given)	9	10	15	18	14
CCN(CC1COc2ccccc2O1)C(=S)Nc1ccccc1 (stereo not given)	4	-9	44*	49	29	tim10-1 confirm=15*
COc1cc(C(=O)Nc2ccc(S(=O)(=O)N3CCCCC3)cc2)ccc1OCC(=O)N1CCOCC1	-4	23	.	.	.
Cc1c(/C=C/C(=O)c2ccccc2O)cnn1C	-3	14	50*	39	37	tim10-1 confirm=39*
C/C(=N/NC(=O)c1ccc(Br)o1)c1cccc(NC(=O)c2ccc(C)o2)c1	2	11	44*	37	16	tim10-1 confirm=18
O=C(NCC1CCCO1)c1cc(-c2ccc(F)cc2)no1 (stereo not given)	-1	8	12	19	-6
CCCN1CCN(C(=O)C2CCN(S(=O)(=O)c3c(C)noc3/C=C/c3ccc(C)cc3)CC2)CC1	25	14	54*	30	12	tim10-1 confirm=28*
CCC(C)Oc1nc(C)cc(C)c1S(=O)(=O)c1ccccc1C (stereo not given)	0	6	44*	42	24	tim10-1 confirm=23
Clc1cccc(Cl)c1/C=N/Nc1c(Cl)cncc1Cl	3	2	28	-5	36
O=C(NC1CCSc2ccccc21)c1cccc([N+](=O)[O-])c1 (stereo not given)	3	-15	20	9	-5
CC(=O)c1sc(N/N=C2\CC3CCC2(C)C3(C)C)nc1C (stereo not given)	-1	-6	43*	30	26	tim10-1 confirm=23
COc1cccc(-c2nc3ccc(O)cc3c(=O)o2)c1	0	7	55*	45	39	tim10-1 confirm=31
C=CC[C@H](CC(=O)N(CCO)Cc1ccccc1)C(=O)N[C@H](COC(=O)[C@@H](CC=C)Cc1ccc(F)cc1)Cc1ccccc1	19	6	2	9	10
CC(C)c1cc(NCC2CCCO2)n2c(nc3ccccc32)c1C#N (stereo not given)	-20	38	48*	37	26	tim10-1 confirm=34*
SMILES	B2AR ag	PfHsp90 yeast 2	tim10-1 inh	tim23-1 inh	TIM10 inh	others
CCc1ccc(CNC(=O)CCCn2c(=O)c3cccn3c3cccnc32)cc1	-4	-9	46*	34	13	tim10-1 confirm=6
N#Cc1ccccc1Cn1c(=O)n(C2CCCC2)c(=O)c2ccccc21	1	-8	46*	41	24	tim10-1 confirm=38*
O=C(CN1C(=O)/C(=C\c2cccc(Br)c2)Oc2ccccc21)NCCCN1CCOCC1	27	-4	44*	32	21	tim10-1 confirm=26
O=C(NC(=S)Nc1ccccc1O)c1cncc(Br)c1	-79	-50	26	11	24
CC(C)c1ccc(/C=C/C(=O)CCC(=O)O)cc1	6	-36	41*	33	7	tim10-1 confirm=24
CC(=O)Cc1nsc(NC(=O)c2ccc(-c3cc(Cl)ccc3Cl)o2)n1	-12	-21	20	31	25
O=C(Cc1ccc([N+](=O)[O-])cc1)N/N=C/c1ccccc1F	3	-15	0	13	6
CNc1ccc(Br)cc(C(=O)/C=C/c2cccc(Cl)c2Cl)c1=O	-115	22	.	.	.
Cc1ccc(-c2cc(C(=O)Nc3cccnc3)c3ccccc3n2)s1	-2	12	42*	35	28	tim10-1 confirm=13
CCCOc1ccc(/C=c2\sc3nc(-c4ccco4)nn3c2=O)cc1OCC	8	-6	0	-2	1
Oc1cc(Br)ccc1C=Nc1ccc(N2CCCCC2)cc1	6	-9	42*	50	19	tim10-1 confirm=26
CCCCCCC(=O)c1c(C)[nH]c(C(=O)OCC)c1C	7	-11	40*	27	9	tim10-1 confirm=19
CCCSc1nc(N)nc2c1ncn2C1OC(CO)C(O)C1O (stereo not given)	9	-2	.	.	.
CN(c1ccccc1)C1CCCCC1NS(=O)(=O)c1ccc(Cl)cc1 (stereo not given)	-2	-23	50*	33	26	tim10-1 confirm=36*
CCN(CC)C(=O)COc1c(-c2ccco2)oc2ccccc2c1=O	-24	17	4	31	4
CCc1ccc2[nH]c(=O)c(C(c3nnnn3Cc3ccccc3)N3CCOCC3)cc2c1 (stereo not given)	-5	3	30	13	-3
O=C(NC(Cc1ccccc1)C(=O)O)/C(=C\c1ccccc1)NC(=O)c1ccc(Br)o1 (stereo not given)	-1	-20	-6	-18	-2
CCOC(=O)C(=O)Nc1nccs1	-5	9	14	6	11
COc1cc(NC(=O)COc2cc3oc(=O)cc(C)c3cc2Cl)cc(OC)c1OC	46*	-1	24	8	0
CCOC(=O)C(=CNc1ccc(N2CCCCC2)c(S(=O)(=O)Nc2ccccc2OC)c1)C(=O)OCC	2	36	.	.	.
O=C(C1CCN(c2ncnc3c2nc2n3CCCCC2)CC1)N1CCN(c2ccccc2F)CC1	-1	-31	30	15	28
CN1CCCCCC1=Nc1ccc([N+](=O)[O-])cc1	-1	5	7	10	10
CC(C)(C)c1ccc(C(=O)NNc2cc(N3CCCCC3)nc(N3CCCCC3)n2)cc1	13	-61	40*	34	23	tim10-1 confirm=36*
